Data taken from PubChem BioAssay (NCATS).
Results filed as inconclusive are left out. Where a call stands in place of a potency, no number is given. Calls of active or inactive are those of the source. Calls come from the whole dose curve; as a rule, active = well fitted cell-killing curve with a large enough effect; inconclusive = small, poorly fitted or top-dose-only effect; inactive = flat fitted curve, though single readings scatter.

assay: Cell Viability - LYMP2-002 (AID 977); details: LYMP2-002 lymphoblastoid cell viability, qHTS; series mostly up to 92.2 µM;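 note: compound exposure lasted 24 h at 37 °C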
How it was run: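 Human lymphoblastoid cells (2500/well) in complete medium were preincubated 5 hr at 37 C, then exposed to compounds for 24 hr at 37 C. Intracellular ATP was read by CellTiter-Glo luminescence; AC50 came from Hill-equation concentration-response fits.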
Potency is the fitted concentration of half-maximal effect.

**Q.** With `CCOCCOC(C)=O` as the compound, how does the Potency read?
**A.** inactive

**Q.** Which Potency does the source give for `COc1ccc(C(c2ccc(OC)cc2)C(Cl)(Cl)Cl)cc1` here?
**A.** inactive

**Q.** For `O=C(O)C(Cl)Cl`, which Potency is on record?
**A.** inactive

**Q.** With `O=C(O)COc1ccccc1` as the compound, how does the Potency read?
**A.** inactive

**Q.** Which Potency does the source give for `O=[N+]([O-])c1c2ccccc2cc2ccccc12` here?
**A.** inactive

**Q.** Which Potency does the source give for `CC(C)(O)C(=O)Nc1ccc([N+](=O)[O-])c(C(F)(F)F)c1` here?
**A.** inactive

**Q.** With `CN(C)NC(=O)CCC(=O)O` as the compound, how does the Potency read?
**A.** inactive

**Q.** Which Potency does the source give for `CCCCCCCCc1ccc(O)cc1` here?
**A.** inactive

**Q.** For `O=[N+]([O-])c1cc([N+](=O)[O-])c2ccccc2c1`, which Potency is on record?
**A.** inactive

**Q.** For `CN(C)[C@@H]1C(=O)C(C(N)=O)=C(O)[C@@]2(O)C(=O)C3=C(O)c4c(O)cccc4[C@@](C)(O)[C@H]3[C@H](O)[C@@H]12`, which Potency is on record?
**A.** inactive

**Q.** For `CC(=O)[O][Hg][c]1ccccc1`, which Potency is on record?
**A.** 1580 nM (active)

**Q.** For `O=S(=O)(c1ccc(Cl)cc1)c1ccc(Cl)cc1`, which Potency is on record?
**A.** inactive

**Q.** Which Potency does the source give for `CCCCOC(=O)c1ccccc1C(=O)OCc1ccccc1` here?
**A.** inactive

**Q.** For `O=[N+]([O-])c1c(Cl)c(Cl)cc(Cl)c1Cl`, which Potency is on record?
**A.** inactive

**Q.** With `COC(C)(C)CCCC(C)C/C=C/C(C)=C/C(=O)OC(C)C` (configuration not stated) as the compound, how does the Potency read?
**A.** inactive

**Q.** For `Nc1ccc(Sc2ccc(N)cc2)cc1`, which Potency is on record?
**A.** inactive

**Q.** Which Potency does the source give for `Nc1ccc(Cl)cc1N` here?
**A.** inactive

**Q.** Which Potency does the source give for `C=CC(=O)NCNC(=O)C=C` here?
**A.** inactive

**Q.** For `Cc1cc(O)ccc1Cl`, which Potency is on record?
**A.** inactive

**Q.** Which Potency does the source give for `C1CCC(NC2CCCCC2)CC1` here?
**A.** inactive

**Q.** Which Potency does the source give for `CCCCC(CC)COC(=O)c1ccccc1C(=O)OCC(CC)CCCC` (configuration not stated) here?
**A.** inactive

**Q.** For `Nc1ccc([N+](=O)[O-])cc1`, which Potency is on record?
**A.** inactive

**Q.** With `c1cc2ccc3cccc4ccc(c1)c2c34` as the compound, how does the Potency read?
**A.** inactive

**Q.** With `OCCCBr` as the compound, how does the Potency read?
**A.** inactive

**Q.** Which Potency does the source give for `Nc1ccc(Cl)cc1` here?
**A.** inactive

**Q.** Which Potency does the source give for `CCOP(=O)(NC(C)C)Oc1ccc(SC)c(C)c1` (configuration not stated) here?
**A.** inactive

assay: Cell Viability - LYMP2-007 (AID 979); details: LYMP2-007 lymphoblastoid cell viability; series mostly up to 92.2 µM;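 note: cells exposed to compound for 24 h before reading; nearly all actives have a fitted effect of over 60% in size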
How it was run: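 Cells are seeded at 2500 per well and rested 5 hr. Compounds are then added over a concentration series for 24 hr at 37 C. CellTiter-Glo is added for 30 min at room temperature before luminescence reading.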

**Q.** With `CCOCCOC(C)=O` as the compound, how does the Potency read?
**A.** inactive

**Q.** For `COc1ccc(C(c2ccc(OC)cc2)C(Cl)(Cl)Cl)cc1`, which Potency is on record?
**A.** inactive

**Q.** With `O=C(O)C(Cl)Cl` as the compound, how does the Potency read?
**A.** inactive

**Q.** Which Potency does the source give for `O=C(O)COc1ccccc1` here?
**A.** inactive

**Q.** For `O=[N+]([O-])c1c2ccccc2cc2ccccc12`, which Potency is on record?
**A.** inactive

**Q.** Which Potency does the source give for `CC(C)(O)C(=O)Nc1ccc([N+](=O)[O-])c(C(F)(F)F)c1` here?
**A.** inactive

**Q.** Which Potency does the source give for `CN(C)NC(=O)CCC(=O)O` here?
**A.** inactive

**Q.** Which Potency does the source give for `CCCCCCCCc1ccc(O)cc1` here?
**A.** inactive

**Q.** For `O=[N+]([O-])c1cc([N+](=O)[O-])c2ccccc2c1`, which Potency is on record?
**A.** inactive

**Q.** With `CN(C)[C@@H]1C(=O)C(C(N)=O)=C(O)[C@@]2(O)C(=O)C3=C(O)c4c(O)cccc4[C@@](C)(O)[C@H]3[C@H](O)[C@@H]12` as the compound, how does the Potency read?
**A.** inactive

**Q.** For `CC(=O)[O][Hg][c]1ccccc1`, which Potency is on record?
**A.** 1000 nM (active)

**Q.** Which Potency does the source give for `O=S(=O)(c1ccc(Cl)cc1)c1ccc(Cl)cc1` here?
**A.** inactive

**Q.** For `CCCCOC(=O)c1ccccc1C(=O)OCc1ccccc1`, which Potency is on record?
**A.** inactive

**Q.** For `O=[N+]([O-])c1c(Cl)c(Cl)cc(Cl)c1Cl`, which Potency is on record?
**A.** inactive

**Q.** Which Potency does the source give for `COC(C)(C)CCCC(C)C/C=C/C(C)=C/C(=O)OC(C)C` (configuration not stated) here?
**A.** inactive

**Q.** Which Potency does the source give for `Nc1ccc(Sc2ccc(N)cc2)cc1` here?
**A.** inactive

**Q.** For `Nc1ccc(Cl)cc1N`, which Potency is on record?
**A.** inactive

**Q.** With `C=CC(=O)NCNC(=O)C=C` as the compound, how does the Potency read?
**A.** inactive

**Q.** For `Cc1cc(O)ccc1Cl`, which Potency is on record?
**A.** inactive

**Q.** For `C1CCC(NC2CCCCC2)CC1`, which Potency is on record?
**A.** inactive

**Q.** Which Potency does the source give for `CCCCC(CC)COC(=O)c1ccccc1C(=O)OCC(CC)CCCC` (configuration not stated) here?
**A.** inactive

**Q.** With `Nc1ccc([N+](=O)[O-])cc1` as the compound, how does the Potency read?
**A.** inactive

**Q.** Which Potency does the source give for `c1cc2ccc3cccc4ccc(c1)c2c34` here?
**A.** inactive

**Q.** Which Potency does the source give for `OCCCBr` here?
**A.** inactive

**Q.** For `Nc1ccc(Cl)cc1`, which Potency is on record?
**A.** inactive

**Q.** For `CCOP(=O)(NC(C)C)Oc1ccc(SC)c(C)c1` (configuration not stated), which Potency is on record?
**A.** inactive
